Records with an inconclusive call do not appear. Entries that show only a call come without a potency. Activity calls are given as the source filed them. Calls come from the whole dose curve; as a rule, active = well fitted cell-killing curve with a large enough effect; inconclusive = small, poorly fitted or top-dose-only effect; inactive = flat fitted curve, though single readings scatter.

The first assay can be described thus: Cell Viability - LYMP2-024 (AID 988). Note: nearly all actives have a fitted effect of over 60% in size. The following applies: LYMP2-024 lymphoblastoid cell viability; series mostly up to 92.2 µM. An outline of the steps: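 Human lymphoblastoid LYMP2-024 cells (2500/well) rested 5 hr, then treated with compound for 24 hr at 37 C in complete medium. Viability was measured as intracellular ATP by CellTiter-Glo luminescence. AC50 values came from Hill-equation fits.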
As for `CC(=O)c1ccccc1[N+](=O)[O-]`, the Potency result was “inactive”.
Still for that read-out and setting: as for `CCCCCCCN`, the entry is “inactive”.
For `FC(F)(F)c1ccccc1Cl`, the Potency entry is “inactive”.
As for `O=C(O)c1cccc(Cl)c1Cl`, the Potency result is “inactive”.
Same read-out and setting: then `NC(=O)NC(N)=O`, with “inactive”; and `C/C=C1\CC2C=CC1C2` (centres undefined), with “inactive”; and `Cc1ccccc1C=O`, with “inactive”.
For the compound `CCC(O)C(C)(C)C` (centres undefined), the Potency result was “inactive”.
Still for that read-out and setting: then `CCOC(=O)OCC`, with “inactive”; and `CC(=O)OCc1ccco1`, with “inactive”; and `c1ccc2c(c1)Oc1ccccc1S2`, with “inactive”.
`Cc1ccc2ccccc2c1[N+](=O)[O-]`: the Potency result was “inactive”.
For the compound `CC=O`, the Potency entry was “inactive”.
The same measure, in the same setting: then `CNc1ccccc1`, with “inactive”; and `CC(C)=CCl`, with “inactive”; and `O=C(O)c1ccc(Cl)cc1Cl`, with “inactive”.
Same read-out and setting: then `C=C(C)C(=O)OCC(C)O` (centres undefined), with “inactive”.
Regarding `NC(=O)CCCCC(N)=O`, the Potency result was “inactive”.
Still for that read-out and setting: then `CN(C)CCCNCCCN`, with “inactive”; and `C=CCCC`, with “inactive”; and `CO[Si](CCCNCCC[Si](OC)(OC)OC)(OC)OC`, with “inactive”.
On to `CC(=O)Nc1cccc(N)c1`, for which the Potency result was “inactive”.
On the same count and under the same terms, then `Cc1cccc2ccccc12`, with “inactive”; and `Cc1cc(C)c(N)cc1C`, with “inactive”; and `Nc1cc(Cl)c(N)c(Cl)c1`, with “inactive”.
`CCC(C)(C)C`: the Potency entry is “inactive”.
As for `CCNc1cc(O)ccc1C`, the Potency result was “inactive”.
Regarding `Cc1cc(C)cc(O)c1`, the Potency result is “inactive”.
On to `COc1ccc(N=[N+]([O-])c2ccc(OC)cc2)cc1`, for which the Potency result was “inactive”.
As for `CCOCC(=O)O`, the Potency result is “inactive”.
Same read-out and setting: then `O=C(O)c1ccc(Cl)c(Cl)c1`, with “inactive”.
With `Nc1cccc2c(=O)[nH][nH]c(=O)c12`, the Potency result was “inactive”.
Still for that read-out and setting: as for `O=C(Cl)c1c(Cl)cccc1Cl`, the entry is “inactive”; as for `C=CCCCC`, “inactive”.
Same read-out and setting: as for `CCCCCCC(=O)O`, the entry is “inactive”; as for `Cc1cscn1`, “inactive”; as for `O=C(Cl)c1cccc([N+](=O)[O-])c1`, “inactive”.
On the same count and under the same terms, as for `O=P(O)(OCc1ccccc1)OCc1ccccc1`, the entry is “inactive”.
For the compound `CC(C)N(C)C`, the Potency entry is “inactive”.
With `Cc1ccc(S(=O)(=O)NC2CCCCC2)cc1`, the Potency entry was “inactive”.

Another assay is described as follows: Cell Viability - LYMP2-026 (AID 989). Note: nearly all actives have a fitted effect of over 50% in size. The note with it: LYMP2-026 lymphoblastoid cell viability, qHTS; series mostly up to 92.2 µM. An outline of the steps:
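Human lymphoblastoid LYMP2-026 cells, 2500/well, exposed to compound 24 h at 37 C in complete medium. Viability as intracellular ATP by CellTiter-Glo luminescence; AC50 from Hill fits of qHTS concentration-response.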
Background: In qHTS, concentration-response curves come from the screen itself.
For the compound `CC(=O)c1ccccc1[N+](=O)[O-]`, the result was inactive.
For `CCCCCCCN`, the outcome was inactive.
On the same count and under the same terms, as for `FC(F)(F)c1ccccc1Cl`, the entry is “inactive”; as for `O=C(O)c1cccc(Cl)c1Cl`, “inactive”.
With `NC(=O)NC(N)=O`, the compound was classed as inactive.
Turning to `C/C=C1\CC2C=CC1C2` (centres undefined), the result was inactive.
On to `Cc1ccccc1C=O`, for which the compound was classed as inactive.
On to `CCC(O)C(C)(C)C` (centres undefined), for which the outcome was inactive.
Same read-out and setting: then `CCOC(=O)OCC`, with “inactive”.
The same measure, in the same setting: then `CC(=O)OCc1ccco1`, with “inactive”; and `c1ccc2c(c1)Oc1ccccc1S2`, with “inactive”.
Still for that read-out and setting: then `Cc1ccc2ccccc2c1[N+](=O)[O-]`, with “inactive”.
Consider `CC=O`, for which the call was inactive.
As for `CNc1ccccc1`, the compound was called inactive.
Consider `CC(C)=CCl`, for which the result was inactive.
As for `O=C(O)c1ccc(Cl)cc1Cl`, the call was inactive.
On the same count and under the same terms, then `C=C(C)C(=O)OCC(C)O` (centres undefined), with “inactive”; and `NC(=O)CCCCC(N)=O`, with “inactive”.
For `CN(C)CCCNCCCN`, the call was inactive.
On to `C=CCCC`, for which the compound was called inactive.
On the same count and under the same terms, as for `CO[Si](CCCNCCC[Si](OC)(OC)OC)(OC)OC`, the entry is “inactive”.
Regarding `CC(=O)Nc1cccc(N)c1`, the result was inactive.
Turning to `Cc1cccc2ccccc12`, the compound was called inactive.
Still for that read-out and setting: as for `Cc1cc(C)c(N)cc1C`, the entry is “inactive”; as for `Nc1cc(Cl)c(N)c(Cl)c1`, “inactive”.
`CCC(C)(C)C`: the call was inactive.
Still for that read-out and setting: as for `CCNc1cc(O)ccc1C`, the entry is “inactive”; as for `Cc1cc(C)cc(O)c1`, “inactive”; as for `COc1ccc(N=[N+]([O-])c2ccc(OC)cc2)cc1`, “inactive”.
On the same count and under the same terms, as for `CCOCC(=O)O`, the entry is “inactive”; as for `O=C(O)c1ccc(Cl)c(Cl)c1`, “inactive”; as for `Nc1cccc2c(=O)[nH][nH]c(=O)c12`, “inactive”.
On the same count and under the same terms, as for `O=C(Cl)c1c(Cl)cccc1Cl`, the entry is “inactive”; as for `C=CCCCC`, “inactive”.
As to `CCCCCCC(=O)O`, the compound was called inactive.
Consider `Cc1cscn1`, for which the result was inactive.
Turning to `O=C(Cl)c1cccc([N+](=O)[O-])c1`, the compound was classed as inactive.
Consider `O=P(O)(OCc1ccccc1)OCc1ccccc1`, for which the compound was called inactive.
The same measure, in the same setting: as for `CC(C)N(C)C`, the entry is “inactive”; as for `Cc1ccc(S(=O)(=O)NC2CCCCC2)cc1`, “inactive”.

A further assay in a line: Cell Viability - LYMP1-002 - Assay at 24 hr (AID 993). The note with it: LYMP1-002 lymphoblastoid cells viability; series mostly up to 92.2 µM. Put shortly: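 Human lymphoblastoid LYMP1-002 cells (2500/well) treated 24 h at 37 °C; viability as intracellular ATP by CellTiter-Glo luminescence. Tetraoctylammonium bromide as positive control; AC50 from Hill-equation fits of qHTS concentration-response.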
As for `CC(=O)c1ccccc1[N+](=O)[O-]`, the Potency result is “inactive”.
As for `CCCCCCCN`, the Potency entry is “inactive”.
On the same count and under the same terms, then `FC(F)(F)c1ccccc1Cl`, with “inactive”; and `O=C(O)c1cccc(Cl)c1Cl`, with “inactive”.
The same measure, in the same setting: then `NC(=O)NC(N)=O`, with “inactive”.
Same read-out and setting: as for `C/C=C1\CC2C=CC1C2` (centres undefined), the entry is “inactive”; as for `Cc1ccccc1C=O`, “inactive”.
In the case of `CCC(O)C(C)(C)C` (centres undefined), the Potency result was “inactive”.
Regarding `CCOC(=O)OCC`, the Potency entry was “inactive”.
As to `CC(=O)OCc1ccco1`, the Potency result was “inactive”.
For the compound `c1ccc2c(c1)Oc1ccccc1S2`, the Potency result was “inactive”.
For `Cc1ccc2ccccc2c1[N+](=O)[O-]`, the Potency result is “inactive”.
For `CC=O`, the Potency result was “inactive”.
As for `CNc1ccccc1`, the Potency entry is “inactive”.
With `CC(C)=CCl`, the Potency result was “inactive”.
Regarding `O=C(O)c1ccc(Cl)cc1Cl`, the Potency result was “inactive”.
In the case of `C=C(C)C(=O)OCC(C)O` (centres undefined), the Potency entry was “inactive”.
On the same count and under the same terms, as for `NC(=O)CCCCC(N)=O`, the entry is “inactive”.
Same read-out and setting: then `CN(C)CCCNCCCN`, with “inactive”; and `C=CCCC`, with “inactive”; and `CO[Si](CCCNCCC[Si](OC)(OC)OC)(OC)OC`, with “inactive”.
Regarding `CC(=O)Nc1cccc(N)c1`, the Potency entry was “inactive”.
Still for that read-out and setting: as for `Cc1cc(C)c(N)cc1C`, the entry is “inactive”.
On to `Nc1cc(Cl)c(N)c(Cl)c1`, for which the Potency entry is “inactive”.
For the compound `CCC(C)(C)C`, the Potency entry was “inactive”.
Same read-out and setting: then `CCNc1cc(O)ccc1C`, with “inactive”.
Consider `Cc1cc(C)cc(O)c1`, for which the Potency result is “inactive”.
Same read-out and setting: as for `COc1ccc(N=[N+]([O-])c2ccc(OC)cc2)cc1`, the entry is “inactive”.
Still for that read-out and setting: then `CCOCC(=O)O`, with “inactive”; and `O=C(O)c1ccc(Cl)c(Cl)c1`, with “inactive”.
Take `Nc1cccc2c(=O)[nH][nH]c(=O)c12`: the Potency entry was “inactive”.
As for `O=C(Cl)c1c(Cl)cccc1Cl`, the Potency result is “inactive”.
Take `C=CCCCC`: the Potency result was “inactive”.
With `CCCCCCC(=O)O`, the Potency result was “inactive”.
`Cc1cscn1`: the Potency entry is “inactive”.
In the case of `O=C(Cl)c1cccc([N+](=O)[O-])c1`, the Potency entry was “inactive”.
The same measure, in the same setting: as for `O=P(O)(OCc1ccccc1)OCc1ccccc1`, the entry is “inactive”.
Still for that read-out and setting: as for `CC(C)N(C)C`, the entry is “inactive”.
Turning to `Cc1ccc(S(=O)(=O)NC2CCCCC2)cc1`, the Potency entry is “inactive”.

(Values after PubChem BioAssay (NCATS).)
